Out of some 290,000 compounds screened, about 3,200 (1.1%) were called active. Rule as the data show it: active = inhibition above about 60%; inactive = the rest. Shown is part of a subset that was picked to be rich in actives.

For this assay, the target named is Phosphoethanolamine/phosphocholine phosphatase (Homo sapiens) (UniProt Q8TCT1). Briefly: PubChem AID 1565. The note with it: recombinant PHOSPHO1, absorbance phosphatase assay; at 13.3 µM; stronger effect = higher value.
Phosphoethanolamine/phosphocholine phosphatase (Homo sapiens), sequence (Q8TCT1 whole entry, looked up): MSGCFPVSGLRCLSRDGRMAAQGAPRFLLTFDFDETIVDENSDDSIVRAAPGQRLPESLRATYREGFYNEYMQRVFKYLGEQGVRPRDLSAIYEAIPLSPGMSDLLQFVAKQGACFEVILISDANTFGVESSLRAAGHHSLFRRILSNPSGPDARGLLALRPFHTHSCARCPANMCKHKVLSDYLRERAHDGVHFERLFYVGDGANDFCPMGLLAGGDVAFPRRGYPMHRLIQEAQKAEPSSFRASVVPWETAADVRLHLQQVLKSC
For the compound `CC1(C)Oc2ccc3ccc(=O)oc3c2/C(=C/NCCO)C1=O`, the inhibition (commonly the change of the read-out against control, counted positive when it falls) is 87% (active).

As for `Oc1ccc(C2Nc3cccc4cccc(c34)N2)cc1`, the inhibition was 14.1% (inactive).

As to `Cc1nc(NC(=O)c2cccc(Cl)c2)sc1-c1csc(Nc2cccc(Cl)c2)n1`, the inhibition was 19.2% (inactive).

As to `COc1ccccc1-c1cnn2c(N3CCOCC3)cc(C)nc12`, the inhibition was 38.1% (inactive).

For the compound `COCCOC(=O)c1sc(=S)n(CCOC)c1N`, the inhibition was 76.4% (active).

In the case of `COC(=O)C1CCCCN1C(=O)c1ccc(OC2CCN(C(C)=O)CC2)c(OC)c1` (stereo not given), the inhibition was 57.6% (inactive).

Consider `Cc1cc(-c2n[nH]c(=S)n2/N=C/c2ccco2)n[nH]1`, for which the inhibition was -60% (inactive).

With `CCc1ccc(NC2Nc3cc(C)nn3S2)cc1` (stereo not given), the inhibition is -1% (inactive).

Regarding `Cc1cc(C)nc(SCC(=O)c2ccc(Cl)cc2)n1`, the inhibition was 27% (inactive).

For `O=C(O)CC1(CC(=O)Nc2cccc(C(F)(F)F)c2)CCCC1`, the inhibition was 24% (inactive).

As for `CC(C)Oc1ccc(C(CC(=O)N2CCOCC2)C(C)C)cc1` (stereo not given), the inhibition is 52.2% (inactive).

On to `Cc1ccc(C(=O)Nc2nnc(C3=COCCO3)o2)cc1C`, for which the inhibition is -32.7% (inactive).

As for `COc1ccc(OC)c(CNC(=O)Cn2nc(C)c3c(C)n(-c4ccc(C)cc4)nc3c2=O)c1`, the inhibition was 24% (inactive).

Take `COc1ccc(C(=O)C2CCCN(C(=O)c3ccc(OC)o3)C2)c(C)c1` (stereo not given): the inhibition was -0.6% (inactive).

Take `COc1cccc(NCCC(=O)c2cccc([N+](=O)[O-])c2)c1`: the inhibition was 22.6% (inactive).

Consider `O=c1c(-c2ccccc2Cl)c[nH]n1-c1ccccc1`, for which the inhibition is 31.3% (inactive).

Take `Cc1ccc(NC(=O)CN(C)C(=O)COC(=O)C(C)(C)Oc2ccc(Cl)cc2)cc1`: the inhibition is 14.5% (inactive).

On to `Cc1ccc(CNC(=O)C2(C(F)(F)F)C/C(=C\Cc3ccccc3)CCCO2)o1` (stereo not given), for which the inhibition is -1.7% (inactive).

With `C[N+]1(CCNC(=O)/C=N/O)CCCCC1`, the inhibition is 91.1% (active).

Regarding `Cc1ccc(C)c(S(=O)(=O)Nc2cccc(-n3cnnn3)c2)c1`, the inhibition was 34.8% (inactive).

On to `Cc1ccc(C2Nc3cccc4cccc(c34)N2)cc1`, for which the inhibition was 13.8% (inactive).

For `CC1CCN(CC(O)COc2ccc(C(=O)c3ccccc3)cc2)CC1` (stereo not given), the inhibition was 8.5% (inactive).

As to `O=C(NCc1ccccc1)c1onc(CSc2nc3ccccc3[nH]2)c1C(=O)NCc1ccccc1`, the inhibition was 15.1% (inactive).

In the case of `Cn1c(-c2sc3cc(C(F)(F)F)cnc3c2-c2ccccc2)n[nH]c1=S`, the inhibition was 96.2% (active).

On to `O=C(CSc1nnc(-c2cccs2)n1-c1ccccc1)NCc1ccco1`, for which the inhibition was 14.6% (inactive).

As to `CCOc1ccccc1Nc1nnc(SCC(=O)Nc2cc(C)on2)s1`, the inhibition is 61.5% (active).

Turning to `Cc1ccc(OCC(=O)NCCCNC(=O)c2ccco2)cc1C`, the inhibition was 16% (inactive).

As for `C/C(=N\Nc1nc(Nc2ccccc2)nc(N2CCOCC2)n1)c1cccs1`, the inhibition is 24.8% (inactive).

Turning to `COc1ccccc1CCCNC(=O)C1CCC(=O)N(CCN2CCOCC2)C1` (stereo not given), the inhibition is 4.2% (inactive).

As for `Cc1cc(C)n2nc(C(=O)NC(C)(C)C)nc2n1`, the inhibition was 27% (inactive).

For `CS(=O)(=O)NCc1ccc(C(=O)NCc2ccccc2)cc1`, the inhibition is -10% (inactive).

On to `O=C(CSc1cccc2cccnc12)N/N=C/c1cccnc1`, for which the inhibition was -11.2% (inactive).

On to `COc1ccc(OC)c(NC(=O)C2CCCN2S(=O)(=O)c2cccc3nsnc23)c1` (stereo not given), for which the inhibition was 20.7% (inactive).

`Fc1cccc(Cc2noc(CN3CCN(c4cnccn4)CC3)n2)c1`: the inhibition is 62.8% (active).

As for `COCCCn1c(SCC(=O)Nc2ccccc2)nnc1-c1ccncc1`, the inhibition was -12.8% (inactive).

Take `Cc1nc(SCC(=O)N2CCc3ccccc3C2)c2c(C)c(C)sc2n1`: the inhibition was 9.7% (inactive).

Take `Cc1nc([N+](=O)[O-])nn1C12CC3CC(CC(Br)(C3)C1)C2`: the inhibition was 93% (active).

On to `CCn1cc(CN2CCC(n3nccc3NC(=O)CCCc3ccccc3)CC2)c(C)n1`, for which the inhibition was 29% (inactive).

With `Cc1ccc(C)c(NC(=O)NNC(=O)c2ccc3ccccc3c2O)c1`, the inhibition is 6.1% (inactive).

Turning to `Cc1ccc(OCc2n[nH]c(=S)n2-c2ccc(C)cc2)cc1`, the inhibition is -0.8% (inactive).

For the compound `C=CCn1c(-c2sc(-c3ccccc3)nc2C)n[nH]c1=S`, the inhibition is 27.7% (inactive).

Consider `COc1ccc(OC)c(NC(=O)Cc2cccs2)c1`, for which the inhibition was 3.8% (inactive).

In the case of `O=S(=O)(NC(=S)Nc1ccccc1)c1ccc(F)cc1`, the inhibition is -122% (inactive).

For the compound `Cc1ccc(Nc2nc(N3CCOCC3)nc(N3CCOCC3)n2)cc1Cl`, the inhibition is 6.9% (inactive).

In the case of `CC(C)C(=O)NCc1cc(-c2ccc(Cl)cc2)no1`, the inhibition was 32.2% (inactive).

As to `COc1ccc(OC)c(C(C)NC(=S)Nc2ccc(S(=O)(=O)Nc3ncccn3)cc2)c1` (stereo not given), the inhibition is 62.4% (active).

With `Cc1[nH]c(C)c(S(=O)(=O)N2CCN(c3cccc(C(F)(F)F)c3)CC2)c1C(=O)N1CCCC1`, the inhibition was 12.1% (inactive).

In the case of `O=C1CCC(C(=O)N2CCC(O)(c3ccccc3)CC2)CN1CCc1ccccc1` (stereo not given), the inhibition is 51.4% (inactive).

`O=C(Nc1cccc(Cl)c1Cl)c1ccccc1NC(=O)C1CC=CCC1C(=O)O` (stereo not given): the inhibition was 12.3% (inactive).

`NC(=S)c1ccc(C(N)=S)o1`: the inhibition was 95.9% (active).

Consider `Cn1c(SCc2ccc(F)cc2)nnc1-c1ccncc1`, for which the inhibition was 35.1% (inactive).

As for `COc1cc(C(=O)NCc2nnc(SCC(=O)c3ccc(Cl)cc3)o2)cc(OC)c1OC`, the inhibition was 43.5% (inactive).

As to `COc1ccc(C(=O)CSc2nnc(COc3ccccc3)n2Cc2ccco2)cc1`, the inhibition was 91.7% (active).

Consider `Cn1c(SCC(=O)c2cccs2)nnc1-c1ccco1`, for which the inhibition was 64.6% (active).

For the compound `Clc1cccc(CN2COc3c(cc(Cl)c4cccnc34)C2)c1`, the inhibition is -4% (inactive).

For `CC1Sc2ccc(S(=O)(=O)CCC(=O)NCc3ccccc3Cl)cc2NC1=O` (stereo not given), the inhibition is -22.3% (inactive).

Regarding `COCCCC1CCN(C(=O)C2CCC(=O)N(C3CCCCCC3)C2)CC1` (stereo not given), the inhibition is 26.5% (inactive).

On to `Cc1cccc(CNS(=O)(=O)c2ccc(-c3cnc(C4CC4)o3)cc2)c1`, for which the inhibition is 32.9% (inactive).

For `COc1ccc(O)c(/C=N/N=C/c2cccc([N+](=O)[O-])c2)c1`, the inhibition was 4.2% (inactive).

For `Cc1cccc(C(=O)N2CCCN(C(=O)c3cccc(C)c3)CC2)c1`, the inhibition is 8.5% (inactive).

As to `COc1ccc(OC)c(C(=O)NC(CC(N)=O)c2ccc(N3CCC(N4CCCCC4)CC3)c([N+](=O)[O-])c2)c1` (stereo not given), the inhibition was -18.6% (inactive).

As for `O=C(CSc1nnc2scc(-c3ccc(F)cc3)n12)NCc1ccco1`, the inhibition is 67.4% (active).

`CCn1cc(/C=C(\NC(=O)c2cc(OC)c(OC)c(OC)c2)C(=O)N2CCN(C)CC2)c2ccccc21`: the inhibition is 49.6% (inactive).

For `O=C(Cn1ncc2c3ccccc3n(Cc3ccccc3)c2c1=O)NCCCN1CCOCC1`, the inhibition was 57.9% (inactive).

In the case of `CS(=O)(=O)c1sc2nc(-c3ccccc3)cc(-c3ccccc3)c2c1N`, the inhibition is 94.5% (active).

For `CCC(NC(=O)c1cc(COc2ccc(F)c(F)c2)on1)c1ccncc1` (stereo not given), the inhibition is 21.8% (inactive).

Take `CCn1c(COc2c(C)cccc2C)nnc1SCc1nc2ccccc2c(=O)[nH]1`: the inhibition is 29.2% (inactive).

Consider `COc1cc2[nH]c(=S)n(Cc3ccc(F)cc3)c(=O)c2cc1OC`, for which the inhibition is -42.1% (inactive).

For `CC(C)CCOc1ccc(C(=O)C[N+]2(C)CCOCC2)cc1`, the inhibition is 90.6% (active).

On to `NS(=O)(=O)c1ccc(NC(=O)COC(=O)c2ccc(Cl)nc2)cc1`, for which the inhibition is 8.4% (inactive).

`CC(C)(C)SCCSC1=CC(=O)CC(c2ccccc2)C1` (stereo not given): the inhibition was 14.1% (inactive).

With `O=C(c1ccccc1)c1ccc(C(=O)N2CCN(c3ccccc3)CC2)cc1`, the inhibition was 70.6% (active).

As for `Cc1cc(C(=O)CSc2nc(N)cc(=O)[nH]2)c(C)n1Cc1ccco1`, the inhibition is 14.9% (inactive).

Regarding `CCN(CC)C(=O)c1sc2nc(-c3ccccc3)ccc2c1N`, the inhibition was 21.4% (inactive).

With `Cc1cccc(C)c1OCCN1CCOCC1`, the inhibition is 24.1% (inactive).

Take `O=C(NCc1ccc(Cl)cc1)c1cc(=O)nc2sc(-c3ccccc3)nn12`: the inhibition was 19.7% (inactive).

As for `CCc1cc(-c2n[nH]c(=S)n2CC(C)C)cs1`, the inhibition was -17% (inactive).

For `CCCC(=O)N1CCN(c2nnc(-c3ccc(C)cc3)c3ccccc23)CC1`, the inhibition was 30.8% (inactive).

In the case of `CC(C)[C@H](NC(=O)N1CCn2c1nc1ccccc12)C(=O)NC1CC1`, the inhibition was 46.9% (inactive).

With `O=C(CN1CCN(C/C=C/c2ccccc2)CC1)Nc1ccc(F)cc1F`, the inhibition is 35.8% (inactive).

`CCOC(=O)Cc1csc(SCc2cc(=O)oc3cc(O)ccc23)n1`: the inhibition was -13.2% (inactive).

Turning to `COc1cc(/C=C2\SC(=S)N(Nc3ncc(C(F)(F)F)cc3Cl)C2=O)cc(OC)c1OC`, the inhibition was 71.2% (active).

For the compound `N#C/C=C/N1CCN(Cc2ccc3c(c2)OCO3)CC1`, the inhibition is 15.6% (inactive).

As for `COc1cccc2cc(C(N)=O)/c(=N\NC(=O)c3ccccc3)oc12`, the inhibition is 43.7% (inactive).

With `C=CCn1c(SCC(=O)Nc2nc3ccccc3s2)nnc1-c1ccccc1O`, the inhibition was -17.5% (inactive).

In the case of `CCn1c(Cc2cccs2)nnc1SCC(=O)c1ccc(C)cc1`, the inhibition is 67.3% (active).

For `COc1ccc(N(CC(=O)N2CCOCC2)S(=O)(=O)c2ccccc2)cc1Cl`, the inhibition is 12.6% (inactive).

With `CC(=O)OC(COc1ccc(F)cc1)Cn1cnc2ccccc21` (stereo not given), the inhibition was 43.9% (inactive).

On to `Cc1ccc(S(=O)(=O)Nc2nc3ccccc3nc2N2CCc3ccccc3C2)cc1`, for which the inhibition was 10.5% (inactive).

Consider `O=c1[nH]c(CSc2ncc(-c3ccc(F)cc3)n2Cc2ccco2)nc2ccccc12`, for which the inhibition is 67.4% (active).

Regarding `Cc1cc(=O)oc2c3c(cc(OCC(=O)NCc4ccccn4)c12)OC(C)(C)CC3`, the inhibition is 34.3% (inactive).

Regarding `CC(C)CC(CCc1ccccc1)OS(N)(=O)=O` (stereo not given), the inhibition is 4% (inactive).

For `CC(=O)N1c2ccc(S(=O)(=O)N3CCCC(C(=O)Nc4ccc(C)cc4C)C3)cc2CC1C` (stereo not given), the inhibition was 25.4% (inactive).

With `c1ccc(CN2CCC(N=C3NN=C(c4ccc5c(c4)OCCO5)CS3)CC2)cc1`, the inhibition was 12.7% (inactive).

As for `Cc1cc(=O)[nH]c(SCC(N)=O)c1C#N`, the inhibition is -7.4% (inactive).

Values taken from PubChem BioAssay AID1565 (Sanford-Burnham Center for Chemical Genomics, 2009).
